Results published in PubChem BioAssay (NCI).
The panel holds about 83,000 compounds, 20% with a hit somewhere; the sample as a whole holds those more often.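 In brief: 96-well plates, 48 h treatment, single concentration, percent growth endpoint.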 The source made the active and inactive calls. Rule for the calls: active = growth percent below 10; inactive = the rest.

Tests used:
Experiment in all cases: NCI-60 one-dose screen, 48 h (100 = growth as untreated, 0 = no growth, -100 = all killed)
Conditions in all cases: 10 µM unless noted
SR leukemia = tested on: SR leukemia
RPMI-8226 leukemia = tested on: RPMI-8226 leukemia
OVCAR-8 ovarian = tested on: OVCAR-8 ovarian
OVCAR-5 ovarian = tested on: OVCAR-5 ovarian
OVCAR-4 ovarian = tested on: OVCAR-4 ovarian
SK-OV-3 ovarian = tested on: SK-OV-3 ovarian
IGROV1 ovarian = tested on: IGROV1 ovarian
OVCAR-3 ovarian = tested on: OVCAR-3 ovarian
HS 578T breast = tested on: HS 578T breast
NCI/ADR-RES ovarian = tested on: NCI/ADR-RES ovarian
T-47D breast = tested on: T-47D breast
BT-549 breast = tested on: BT-549 breast
MDA-MB-435 melanoma = tested on: MDA-MB-435 melanoma
SW-620 colon = tested on: SW-620 colon
MCF7 breast = tested on: MCF7 breast
HCT-116 colon = tested on: HCT-116 colon
HCC-2998 colon = tested on: HCC-2998 colon
KM12 colon = tested on: KM12 colon

Measured: growth

CCn1c(SCC(=O)Nc2cccc(C(=O)/C=C/c3cc(OC)c(OC)c(OC)c3)c2)nc2ccccc2c1=O
active: SR leukemia 5.81% | RPMI-8226 leukemia -7.09% | HCT-116 colon -28.8%
inactive: OVCAR-8 ovarian 34.3% | OVCAR-5 ovarian 27.7% | OVCAR-4 ovarian 39.9% | SK-OV-3 ovarian 102% | IGROV1 ovarian 13% | OVCAR-3 ovarian 14.3% | HS 578T breast 59.3% | NCI/ADR-RES ovarian 14.1% | T-47D breast 49.3% | BT-549 breast 52.8% | MDA-MB-435 melanoma 36.7% | SW-620 colon 14.9% | MCF7 breast 19.9% | HCC-2998 colon 42.2% | KM12 colon 44.6%

Fc1ccc(-c2cc3nc(C(Cl)Cl)nc(-c4ccc(F)cc4)n3n2)cc1
active: SR leukemia 3.96% | RPMI-8226 leukemia 3.43% | OVCAR-5 ovarian -14.3% | OVCAR-4 ovarian -9.54% | SK-OV-3 ovarian -29.2% | OVCAR-3 ovarian -31.7% | HS 578T breast -1.86% | SW-620 colon -29.3% | HCT-116 colon 4.72% | HCC-2998 colon -45.8% | KM12 colon -12.5%
inactive: OVCAR-8 ovarian 11.8% | IGROV1 ovarian 31.4% | NCI/ADR-RES ovarian 19.4% | T-47D breast 34.3% | BT-549 breast 47% | MDA-MB-435 melanoma 14.6% | MCF7 breast 24.2%

COC(=O)C[Se]C(=O)Cc1c(C)n(C(=O)c2ccc(Cl)cc2)c2ccc(OC)cc12
active: NCI/ADR-RES ovarian 9.78% | HCT-116 colon 4.82%
inactive: SR leukemia 16.4% | RPMI-8226 leukemia 90.8% | OVCAR-8 ovarian 41.4% | OVCAR-5 ovarian 15.4% | OVCAR-4 ovarian 40.6% | SK-OV-3 ovarian 118% | IGROV1 ovarian 16.8% | OVCAR-3 ovarian 44.7% | HS 578T breast 29.8% | T-47D breast 83% | BT-549 breast 102% | MDA-MB-435 melanoma 39.6% | SW-620 colon 62.4% | MCF7 breast 28.2% | HCC-2998 colon 58.3% | KM12 colon 26.4%

CCc1cccc(NC(=O)CNc2cc(S(=O)(=O)N(C)C)cc(C)c2C)c1
inactive: SR leukemia 83.8% | RPMI-8226 leukemia 65.7% | OVCAR-8 ovarian 97.7% | OVCAR-5 ovarian 84.1% | OVCAR-4 ovarian 56.3% | SK-OV-3 ovarian 107% | IGROV1 ovarian 74% | OVCAR-3 ovarian 112% | HS 578T breast 97.2% | NCI/ADR-RES ovarian 100% | T-47D breast 88.8% | BT-549 breast 97.3% | MDA-MB-435 melanoma 92.4% | SW-620 colon 97.6% | MCF7 breast 91.7% | HCT-116 colon 91.3% | HCC-2998 colon 123% | KM12 colon 98.9%

COc1cc(-c2nc(-c3ccccc3)[nH]c2-c2ccnc(NCCCNS(=O)(=O)c3cccc(F)c3)n2)ccc1Cl
inactive: SR leukemia 32.2% | RPMI-8226 leukemia 27.2% | OVCAR-8 ovarian 31.7% | OVCAR-5 ovarian 88.1% | OVCAR-4 ovarian 56.3% | SK-OV-3 ovarian 76.8% | IGROV1 ovarian 40.6% | OVCAR-3 ovarian 40.7% | HS 578T breast 78% | NCI/ADR-RES ovarian 31.9% | T-47D breast 24.1% | BT-549 breast 71% | MDA-MB-435 melanoma 22.5% | SW-620 colon 71.3% | MCF7 breast 35.3% | HCT-116 colon 18.8% | HCC-2998 colon 55.5% | KM12 colon 39.8%

CN(Cc1ccccc1)S(=O)(=O)/N=C1\NC(=O)NC1=C(Cl)Cl
inactive: OVCAR-8 ovarian 93.9% | OVCAR-5 ovarian 11.9% | OVCAR-4 ovarian 91.8% | SK-OV-3 ovarian 110% | HS 578T breast 96.7% | NCI/ADR-RES ovarian 81.5% | T-47D breast 56.8% | BT-549 breast 94.6% | MDA-MB-435 melanoma 79.6% | MCF7 breast 12.6% | HCT-116 colon 21.3% | HCC-2998 colon 71.8%
active: SR leukemia -0.359% | RPMI-8226 leukemia -1.12% | IGROV1 ovarian 3.38% | OVCAR-3 ovarian -81.7% | SW-620 colon -49.5% | KM12 colon 4.88%

CS(=O)(=O)Nc1cc(-c2ccc3ncc(C#N)c(NCc4cccc(F)c4)c3c2)cnc1Cl
active: SR leukemia 2.9% | RPMI-8226 leukemia -24.2% | OVCAR-8 ovarian 7.95% | SK-OV-3 ovarian -18.2% | IGROV1 ovarian -42.5% | OVCAR-3 ovarian 2.49% | HS 578T breast -24.8% | T-47D breast 0.599% | BT-549 breast -17.4% | MDA-MB-435 melanoma 5.21% | SW-620 colon 6.55% | MCF7 breast 0.85% | HCT-116 colon 4.35% | HCC-2998 colon -25.1% | KM12 colon 6.28%
inactive: OVCAR-5 ovarian 16.4% | OVCAR-4 ovarian 11.3% | NCI/ADR-RES ovarian 23.4%

CCCCCc1ccc(S(=O)(=O)Nc2cccc(-c3csc(NC(=O)CN4CCN(CCO)CC4)n3)c2)cc1
inactive: RPMI-8226 leukemia 20.2% | OVCAR-8 ovarian 91.4% | OVCAR-5 ovarian 101% | OVCAR-4 ovarian 79.2% | SK-OV-3 ovarian 89.5% | IGROV1 ovarian 85.5% | OVCAR-3 ovarian 93.2% | HS 578T breast 69.4% | NCI/ADR-RES ovarian 99% | T-47D breast 64.5% | BT-549 breast 99.9% | MDA-MB-435 melanoma 44.3% | SW-620 colon 74.3% | MCF7 breast 35.8% | HCT-116 colon 45% | HCC-2998 colon 26.9% | KM12 colon 54%
active: SR leukemia 5.04%

Cc1ccc(NC(=O)c2ccc(CN3CCN(C)CC3)cc2)cc1Oc1ccc(-c2[nH]nc3ncnc(N)c23)cc1
inactive: SR leukemia 80.2% | RPMI-8226 leukemia 75.5% | OVCAR-8 ovarian 99.5% | OVCAR-5 ovarian 101% | OVCAR-4 ovarian 99.1% | SK-OV-3 ovarian 93.7% | IGROV1 ovarian 90% | OVCAR-3 ovarian 88.4% | HS 578T breast 82.8% | NCI/ADR-RES ovarian 100% | T-47D breast 81.4% | BT-549 breast 93% | MDA-MB-435 melanoma 86.4% | SW-620 colon 80.2% | MCF7 breast 35.7% | HCT-116 colon 81.9% | HCC-2998 colon 124% | KM12 colon 56.3%

N#Cc1cccc(/C(N)=N/C(N)=N/c2nc3ccccc3s2)c1
inactive: SR leukemia 26.2% | OVCAR-8 ovarian 35% | OVCAR-5 ovarian 62.3% | OVCAR-4 ovarian 91.7% | SK-OV-3 ovarian 41.6% | IGROV1 ovarian 36.6% | OVCAR-3 ovarian 20.6% | HS 578T breast 23% | NCI/ADR-RES ovarian 14.3% | T-47D breast 34.1% | BT-549 breast 49.3% | SW-620 colon 22.9% | MCF7 breast 23.1% | HCT-116 colon 24% | HCC-2998 colon 55.7% | KM12 colon 24.6%
active: RPMI-8226 leukemia 8.74% | MDA-MB-435 melanoma -39%

COc1cc(-c2ccc3ncnc(NCc4ccccc4)c3c2)cnc1OC
inactive: SR leukemia 62.1% | RPMI-8226 leukemia 34.5% | OVCAR-8 ovarian 70.7% | OVCAR-5 ovarian 28.9% | OVCAR-4 ovarian 65.3% | SK-OV-3 ovarian 43.2% | OVCAR-3 ovarian 43.4% | HS 578T breast 20% | NCI/ADR-RES ovarian 68.3% | BT-549 breast 57.2% | MDA-MB-435 melanoma 77.1% | SW-620 colon 74.6% | MCF7 breast 27% | HCT-116 colon 78.1% | HCC-2998 colon 73.2% | KM12 colon 95.2%
active: IGROV1 ovarian -31.8% | T-47D breast 2.37%

COc1ccc(N2C(=O)c3cc(Cl)ccc3NC2SCc2ccccc2)cc1 (stereo not drawn)
inactive: SR leukemia 103% | RPMI-8226 leukemia 107% | OVCAR-8 ovarian 94.8% | OVCAR-5 ovarian 102% | OVCAR-4 ovarian 94.7% | SK-OV-3 ovarian 101% | IGROV1 ovarian 99.5% | OVCAR-3 ovarian 105% | HS 578T breast 106% | NCI/ADR-RES ovarian 99.1% | T-47D breast 88.1% | BT-549 breast 97.5% | MDA-MB-435 melanoma 94.5% | SW-620 colon 103% | MCF7 breast 85.4% | HCT-116 colon 73.8% | HCC-2998 colon 106% | KM12 colon 96.9%

NS(=O)(=O)c1ccc(Nc2nc(N/N=C/CCc3ccccc3)nc(Nc3ccccc3)n2)cc1
inactive: SR leukemia 91.5% | RPMI-8226 leukemia 101% | OVCAR-8 ovarian 104% | OVCAR-5 ovarian 103% | OVCAR-4 ovarian 104% | SK-OV-3 ovarian 104% | IGROV1 ovarian 106% | OVCAR-3 ovarian 117% | HS 578T breast 96.8% | NCI/ADR-RES ovarian 113% | T-47D breast 102% | BT-549 breast 99.4% | MDA-MB-435 melanoma 101% | SW-620 colon 104% | MCF7 breast 96.3% | HCT-116 colon 103% | HCC-2998 colon 113% | KM12 colon 109%

NC(N)=Nc1ccc(Nc2cccc(Oc3ccc(Cl)c(C(F)(F)F)c3)c2)cn1
active: SR leukemia -49.9% | RPMI-8226 leukemia -40.8% | OVCAR-3 ovarian -55% | SW-620 colon -60.5% | MCF7 breast -11.2% | HCT-116 colon -72.9% | HCC-2998 colon -33.1% | KM12 colon -58.7%
inactive: OVCAR-8 ovarian 27.4% | OVCAR-5 ovarian 58.1% | OVCAR-4 ovarian 39.8% | SK-OV-3 ovarian 56.3% | IGROV1 ovarian 22.6% | HS 578T breast 45.4% | NCI/ADR-RES ovarian 80.5% | T-47D breast 23.7% | BT-549 breast 76.2% | MDA-MB-435 melanoma 18.3%

COc1cc(OC)cc(C(=O)Nc2cccc(C#Cc3cccc4[nH]nc(N)c34)c2)c1
inactive: SR leukemia 16.6% | RPMI-8226 leukemia 18.6% | OVCAR-8 ovarian 31.2% | OVCAR-5 ovarian 39.5% | OVCAR-4 ovarian 53.9% | SK-OV-3 ovarian 39.1% | IGROV1 ovarian 20.4% | OVCAR-3 ovarian 12.2% | NCI/ADR-RES ovarian 34.2% | T-47D breast 31.2% | BT-549 breast 33.7% | SW-620 colon 15.9% | MCF7 breast 26.2% | HCT-116 colon 13% | HCC-2998 colon 43.3% | KM12 colon 12%
active: HS 578T breast -21.9% | MDA-MB-435 melanoma -38.1%

Clc1cccc(/C=N/Nc2nc(N/N=C/c3cccc(Cl)c3Cl)nc(N3CCCCC3)n2)c1Cl
active: OVCAR-3 ovarian 8.19%
inactive: SR leukemia 33.4% | RPMI-8226 leukemia 93.4% | OVCAR-8 ovarian 72.9% | OVCAR-5 ovarian 94% | OVCAR-4 ovarian 71.5% | SK-OV-3 ovarian 105% | IGROV1 ovarian 79.6% | HS 578T breast 85% | NCI/ADR-RES ovarian 67.4% | T-47D breast 48.3% | BT-549 breast 97.3% | MDA-MB-435 melanoma 68.8% | SW-620 colon 42.6% | MCF7 breast 71.2% | HCT-116 colon 48.8% | HCC-2998 colon 97.4% | KM12 colon 67.2%
